The whole screen tested about 2,100 compounds, of which about 650 (31%) were called active. Roughly 16% stayed inconclusive and do not appear here. The call rests on the fitted dose curve; in most records, active means well fitted inhibition curve with a large enough effect; inconclusive means small, poorly fitted or top-dose-only effect; inactive means flat fitted curve, though single readings scatter. Some of the results follow. Entries that show only a call come without a potency.
Potency means the concentration at half of the fitted maximal effect.

The assay in a line: qHTS for inhibitors of Vif-A3G interactions: Cherry picks. Further: nearly all actives have a fitted effect of over 80% in size. Conditions: HeLa A3G-eYFP + Vif (tagged APOBEC3G with the HIV-1 protein that degrades it), 24 h; Potency: eYFP fluorescence increase; series mostly up to 36.9 µM. In short, it runs like this:
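Cherry-picked compounds tested at several concentrations on A3G-eYFP/Vif HeLa cells for 24 hours; loss of Vif-driven degradation read as eYFP fluorescence by cytometric plate imaging, 488 nm excitation, 500-530 nm emission.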
Consider `CCN(CC)c1ccc2c(cc1=O)[C@@H](NC)CCc1cc(OC)c(OC)c(OC)c1-2`, for which the Potency result is “inactive”.

Turning to `Cc1nc2cc(NC(=O)CSc3nc4c(C)cccc4cc3C#N)ccc2s1`, the Potency is 13 µM (active).

As for `O=C(NCc1ccccc1)C(=O)NCC1COc2ccccc2O1` (centres undefined), the Potency result was “inactive”.

Take `COc1cc(Br)c(/C=C(\C#N)c2nc3ccccc3[nH]2)cc1OC`: the Potency is 18.4 µM (active).

With `COc1ccc(/C=N/NC(=O)c2ccccc2Cl)cc1CSc1nc2ccccc2s1`, the Potency result is “inactive”.

Regarding `Cc1cc(C)nc(NC(=S)Nc2cccc(Cl)c2Cl)c1`, the Potency result is “inactive”.

On to `CN1/C(=C/C=C(/C#N)C(N)=O)C(C)(C)c2ccccc21`, for which the Potency result was “inactive”.

In the case of `COc1ccc(OC)c2sc(NC(=O)CCS(=O)(=O)c3ccccc3)nc12`, the Potency result is “inactive”.

For the compound `Nc1c(C(=O)Nc2ccc(S(=O)(=O)N3CCCC3)cc2)sc2nc3ccc(OC(F)(F)F)cc3cc12`, the Potency was 20.6 µM (active).

For `COc1ccc(NC(=O)c2sc3nc4c(cc3c2N)CN(Cc2ccccc2)CC4)c(OC)c1`, the Potency was 18.4 µM (active).

For `CC(C)(C)C(=O)/C(=C/c1ccc(Cl)cc1)n1cncn1`, the Potency entry is “inactive”.

`Cc1ccc(NC(=S)Nc2ccccn2)c(C)c1`: the Potency result was “inactive”.

As for `CCOC(=O)/C=c1\s/c(=C\c2ccccc2C)c(=O)n1CC(=O)NCc1ccc2c(c1)OCO2`, the Potency is 15.8 µM (active).

Consider `COc1ccc2nc3ccccc3nc2c1NC(=O)c1ccc(Cl)cc1Cl`, for which the Potency was 2.8 µM (active).

Turning to `COc1ccc(C(=O)C(C)[n+]2ccc(C)c3ccccc32)cc1[N+](=O)[O-]` (centres undefined), the Potency entry is “inactive”.

Take `COc1cccc(-c2cnc3c(NC=O)cc(-c4cc(OC)c(OC)c(OC)c4)cn23)c1`: the Potency entry was “inactive”.

Take `Nc1nc2n[nH]nc2c(=O)[nH]1`: the Potency result was “inactive”.

As for `Cc1nc(NC(=O)/C=C/c2ccco2)sc1C`, the Potency result is “inactive”.

For `COc1ccc(-c2cnc3c(NC=O)cc(-c4cc(OC)c(OC)c(OC)c4)cn23)cc1OC`, the Potency result was “inactive”.

Consider `COc1ccc(/C=N\NC(=O)c2cc3c(ccc4ccccc43)o2)cc1O`, for which the Potency entry was “inactive”.

Take `COc1ccc(N=Cc2oc3ccc4ccccc4c3c2O)cc1`: the Potency was 7.31 µM (active).

Turning to `CC(=O)Oc1ccc(N2C(=O)c3cccc4c([N+](=O)[O-])ccc(c34)C2=O)cc1`, the Potency was 1.46 µM (active).

Consider `COc1ccc(NC(=O)CSc2nc3c(oc4ccccc43)c(=O)n2Cc2ccco2)cc1Cl`, for which the Potency was 14.6 µM (active).

For the compound `COc1ccccc1Nc1cc2cc(Br)ccc2c(=O)[nH]1`, the Potency result was “inactive”.

With `O=[N+]([O-])c1ccccc1C=NNC(=S)NN=Cc1ccccc1[N+](=O)[O-]`, the Potency result is “inactive”.

Turning to `COc1ccccc1NC(=O)C1=C(C)Nc2nc3ccccc3n2C1c1cccs1` (centres undefined), the Potency entry was “inactive”.

In the case of `Cc1ccc(S(=O)(=O)Nc2cc(Cl)c(O)c3ncccc23)cc1`, the Potency entry is “inactive”.

As for `CC(/C=N/NC(=O)c1cc(-c2ccc(C)s2)[nH]n1)=C\c1ccccc1`, the Potency entry was “inactive”.

As for `N#Cc1ccc(-c2ccco2)nc1SCc1ccccc1`, the Potency entry is “inactive”.

Regarding `Cc1[nH]c2ccccc2c1/C=C/c1ccc2ccccc2n1`, the Potency is 18.4 µM (active).

For the compound `Cc1cccc(OCCOc2ccccc2C=C(C#N)C#N)c1`, the Potency result was “inactive”.

In the case of `Cc1noc(C)c1COc1ccc(C(=O)NNC(=O)c2ccccc2)cc1`, the Potency result was “inactive”.

For the compound `Cc1cc2nc3c(=O)n(Cc4ccccc4)c(=O)[nH]c3nc2cc1N`, the Potency is 6.27 µM (active).

Take `CCN(CC)C(=O)c1ccc(/C=C/c2c[nH]c3ccccc23)[n+](C)c1`: the Potency was 18.4 µM (active).

For `COc1cccc(C(=O)Nc2ncc3c(n2)CC(c2ccc(OC)cc2OC)CC3=O)c1` (centres undefined), the Potency result is “inactive”.

As to `COc1ccc(NC(=O)c2ccc3c(c2)c(C)c(C)n3Cc2ccc(F)cc2)cc1`, the Potency result is “inactive”.

Turning to `COc1ccccc1N(C)S(=O)(=O)c1ccc(C(=O)OCC(=O)N2CCC2)cc1`, the Potency entry was “inactive”.

Take `N#Cc1c(-c2ccccc2F)cc(C2CC2)nc1SCC(=O)c1cccs1`: the Potency is 17.7 µM (active).

Regarding `CCOC(=O)Cc1csc(NC(=O)c2sc3nc4c(C)cc(C)cc4cc3c2N)n1`, the Potency is 20.6 µM (active).

As to `CCOc1ccc(N/C=C/C(=O)c2cc(OC)c(OC)c(OC)c2)cc1`, the Potency result is “inactive”.

`CCOC(=O)COn1c(=O)c(-c2ccc(Br)cc2)[n+]([O-])c2ccccc21`: the Potency entry is “inactive”.

For the compound `CC(=O)Nc1cccc(-c2ccnc3c2CC(C(=O)NCc2cccs2)O3)c1` (centres undefined), the Potency entry is “inactive”.

Regarding `Cc1cc(N/N=C/c2ccc(O)cc2O)nc(-n2nc(C)cc2C)n1`, the Potency entry is “inactive”.

With `C/C(=N\NC(=O)c1cc(-c2ccncc2)nc2ccccc12)c1ccc(N2CCOCC2)cc1`, the Potency result was “inactive”.

As to `COc1ccc(NC2=CC(=O)CC(c3ccccc3)C2)c(OC)c1` (centres undefined), the Potency entry is “inactive”.

For the compound `O=C(COc1ccc(C(=O)c2ccccc2)cc1)NCc1ccc(F)cc1`, the Potency entry is “inactive”.

As for `O=C(CSc1nc(-c2ccco2)cc(C(F)(F)F)n1)Nc1cccnc1`, the Potency entry is “inactive”.

For `Cc1noc(C)c1CSc1nc2ccccc2c(=O)n1-c1ccccc1`, the Potency result is “inactive”.

Turning to `COc1cc(Cl)c(C)cc1Nc1nc2ccccc2nc1NS(=O)(=O)c1ccccc1`, the Potency was 16.4 µM (active).

On to `CCN1/C(=C/c2cc[n+](C)cc2)C=Cc2cc(C)ccc21`, for which the Potency was 23.1 µM (active).

Take `COc1ccc2c(c1)/C(=C/c1cc(OC)c(OC)c(OC)c1)C(=O)N2`: the Potency result is “inactive”.

For the compound `O=C(Nc1cc(Cl)ccc1-n1cncn1)c1ccc([N+](=O)[O-])s1`, the Potency was 15.8 µM (active).

In the case of `c1ccc(C2CNCc3c2ccc2ccccc32)cc1` (centres undefined), the Potency entry is “inactive”.

On to `COc1cc2cc(-c3ccc(OC)c(OC)c3C)nc(N)c2cc1OC`, for which the Potency entry was “inactive”.

`O=C(/C(=C/c1ccc(Cl)cc1)c1nc2ccccc2[nH]1)c1cccs1`: the Potency result is “inactive”.

For `CN1CCCc2cc(/C=C/c3ccnc4ccccc34)ccc21`, the Potency was 5.17 µM (active).

Take `Nc1[nH]c2cc([N+](=O)[O-])ccc2c1-c1ccccn1`: the Potency was 8.2 µM (active).

For `C(=C\c1c[nH]c2ccccc12)/c1ccc2ccccc2n1`, the Potency was 18.4 µM (active).

`CC(=O)c1cccc(-c2ccnc3c2CC(C(=O)Nc2cccc(NS(C)(=O)=O)c2)O3)c1` (centres undefined): the Potency result is “inactive”.

For the compound `CCCCOc1ccc(/C=C/C2=CC(C)(C)NC(=S)N2)cc1OCC`, the Potency result is “inactive”.

As for `COc1cc(C(=O)OCC(=O)Nc2ccc(N3CCOCC3)cc2)ccc1OCC(C)C`, the Potency entry is “inactive”.

`CCCC(=O)NC(c1ccc(OC)cc1)c1c(O)ccc2ccccc12` (centres undefined): the Potency result was “inactive”.

Consider `Cc1onc(-c2c(F)cccc2Cl)c1C(=O)O/N=C(\N)c1ccc([N+](=O)[O-])o1`, for which the Potency entry was “inactive”.

Regarding `O=C1OC(/C(=C\Nc2cc(Cl)ccc2O)[N+](=O)[O-])c2ccccc21` (centres undefined), the Potency result is “inactive”.

Regarding `C[n+]1ccc(/C=C/c2cc[n+](C)c3ccccc23)c2ccccc21`, the Potency entry was “inactive”.

Take `Cc1ccc(NC(=O)/C=C/c2ccc([N+](=O)[O-])s2)c(C)c1`: the Potency was 5.8 µM (active).

Take `COc1ccc(NC(=O)C2(C)Cc3c(-c4cccc(C(N)=O)c4)ccnc3O2)cc1` (centres undefined): the Potency result was “inactive”.

Take `COc1ccc(-n2c(O)c(/C=N/NS(=O)(=O)c3cccc([N+](=O)[O-])c3)c3ccccc3c2=O)cc1OC`: the Potency was 15.8 µM (active).

With `COc1ccc(S(=O)(=O)NCc2ccccn2)cc1NC(=O)c1ccc(C)cc1`, the Potency entry was “inactive”.

For `N#CCC(=O)N/N=C/c1ccc(N2N=C(c3ccccc3)CC2c2ccccc2)cc1` (centres undefined), the Potency is 20.6 µM (active).

On to `CCCCN1C(=O)/C(=C2/Sc3ccccc3N2C)S/C1=N\c1ncn[nH]1`, for which the Potency is 18.4 µM (active).

On to `CC1=C(C(=O)Nc2cccc(F)c2)C(c2ccsc2)C2=C(CC(C)(C)CC2=O)N1` (centres undefined), for which the Potency result was “inactive”.

Regarding `COc1cccc2sc(Nc3nc(-c4cc5ccccc5oc4=O)cs3)nc12`, the Potency result is “inactive”.

As for `COCCNC(=S)N/N=C(\C)c1ccccc1O`, the Potency entry is “inactive”.

Take `NN=C1c2ccccc2C(=O)C1C(=O)C(c1ccccc1)c1ccccc1` (centres undefined): the Potency was 12.5 µM (active).

Turning to `CCOC(=O)/C=c1/s/c(=C/c2ccc3cc(OC)ccc3c2)c(=O)n1CC(=O)NCC1CCCO1` (centres undefined), the Potency is 18.4 µM (active).

`CCOc1ccc(C2CC(c3c(O)c4ccccc4oc3=O)=NN2c2ccccc2)cc1OC` (centres undefined): the Potency is 14.6 µM (active).

Consider `S=C(NN=Cc1ccccn1)Nc1ccccn1`, for which the Potency result was “inactive”.

On to `CN1/C(=C\C=C(C#N)C#N)C(C)(C)c2ccccc21`, for which the Potency is 20.6 µM (active).

Take `CCN(CC)c1ccc(/C=N/NC(=O)c2ccco2)cc1`: the Potency entry was “inactive”.

For the compound `COc1ccc2c(C)cc(SCC(=O)N3CCOCC3)nc2c1`, the Potency was 18.4 µM (active).

As to `CCOc1cc(/C=C(/C#N)C(=O)Nc2ccc(O)cc2)cc(Br)c1O`, the Potency was 15.8 µM (active).

As for `CCCOc1cc(N(CC)CC)ccc1/C=C(/C#N)c1nc2ccc(C)cc2[nH]1`, the Potency was 18.4 µM (active).

For the compound `Cc1cccc(N=C2NC(=O)/C(=C/c3cccn3C)S2)c1`, the Potency result is “inactive”.

Turning to `CCOC(=O)c1ccc(N=Nc2c(C)c(C#N)c(O)[nH]c2=O)cc1`, the Potency result was “inactive”.

In the case of `CCC(=O)NC(c1ccc(OC)cc1)c1c(O)ccc2ccccc12` (centres undefined), the Potency result is “inactive”.

Consider `COc1cc(/C=C(\C#N)c2nc3ccccc3[nH]2)ccc1O`, for which the Potency was 5.8 µM (active).

On to `COC(=O)c1sc(-c2cccs2)cc1NC(=O)/C=C/C(=O)O`, for which the Potency entry was “inactive”.

`O=c1c(O)c(-c2cccs2)oc2ccccc12`: the Potency is 2.59 µM (active).

As for `CCOC(=O)CSc1nc2c(c(=O)[nH]1)C(C)(CC)Cc1ccccc1-2` (centres undefined), the Potency result was “inactive”.

Regarding `Cc1cccc(NC(=O)/C=C/c2ccc([N+](=O)[O-])s2)c1`, the Potency is 4.11 µM (active).

On to `Cc1c(/C=N\NC(=O)c2cc3ccccc3o2)c2ccccc2n1C`, for which the Potency entry was “inactive”.

For `COc1ccc(NC(=O)c2sc3nc(C(F)(F)F)cc(C)c3c2N)cc1OC`, the Potency is 23.1 µM (active).

Consider `COc1ccc(NC(=O)c2cc(-c3ccccc3OC)on2)cc1`, for which the Potency entry is “inactive”.

As to `Cc1ccc2nc(/C(C#N)=C/c3ccc(-c4ccccc4C(=O)O)o3)[nH]c2c1`, the Potency was 3.26 µM (active).

Turning to `CCOc1ccc(Br)cc1C(=O)Nc1ccc(C(=O)NCC(C)C)cc1`, the Potency was 6.51 µM (active).

`CCN(CC)c1ccc2cc(-c3nc(-c4ccc(Cl)cc4Cl)cs3)c(=O)oc2c1`: the Potency was 2.91 µM (active).

With `COc1cc(C=C2CCCC(=Cc3ccc(OCC4CO4)c(OC)c3)C2=O)ccc1OCC1CO1` (centres undefined), the Potency entry was “inactive”.

As for `COc1cc2c(cc1OC)CN(C(=O)/C=C/c1cccs1)CC2`, the Potency entry was “inactive”.

`CNC(=O)C(Sc1nc(C)nc2c1oc1ccccc12)C(C)=O` (centres undefined): the Potency entry was “inactive”.

Turning to `O=c1oc2cc(O)ccc2cc1-c1nc(-c2ccc(Cl)c(Cl)c2)cs1`, the Potency is 1.84 µM (active).

Take `COc1cc2c(cc1OC)C(C)N(C(=O)c1cc(C)on1)CC2` (centres undefined): the Potency entry was “inactive”.

In the case of `Cc1ccc(-c2ccc(/C=N/NC(N)=S)o2)cc1`, the Potency result was “inactive”.

With `O=C(N/N=C/c1cccc2ccccc12)c1n[nH]c2c1CCCC2`, the Potency result is “inactive”.
